# Reference: PubChem BioAssay AID1159580 (chemical genetic matrix, 2015)
# Screen size: about 5,500 compounds; about 2,000 (36%) were called active. Another 18% or so got no clear call; they are omitted. Some of the results follow. A number with no mark means an inactive call. Cut-off read from the data, not from the text of the source: active = normalized growth mostly below about 0.91 (no sharp cut-off); inconclusive = no clear call, values can overlap the other calls; inactive = mostly above about 0.92.
# Assay: chemical genetic growth profiling, strain panel (AID 1159580);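 note: tested at 20 µM; growth read once vehicle control cultures reached saturation at 30 °C; 1 = growth at the plate median or of vehicle wells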
# Conditions: S. cerevisiae deletion strains, growth OD
smiles,measurement,setting,value
CC(=O)O[C@H]1CC[C@]2(C)C3CC(=O)[C@]4(C)C(C(C)=O)=CCC4C3CC[C@H]2C1 (stereo partly drawn),normalized growth,"locus YAL021C, strain ccr4, stronger effect = lower value",1
same,normalized growth,"locus YAL026C, strain drs2, stronger effect = lower value",0.997
same,normalized growth,"locus YAL030W, strain snc1, stronger effect = lower value",1
same,normalized growth,"locus YBL061C, strain skt5, stronger effect = lower value",0.994
same,normalized growth,"locus YBR009C, strain hhf1, stronger effect = lower value",0.996
same,normalized growth,"locus YBR021W, strain FUR4, stronger effect = lower value",1
same,normalized growth,"locus YBR023C, strain chs3, stronger effect = lower value",0.995
same,normalized growth,"locus YBR171W, strain sec66, stronger effect = lower value",0.995
same,normalized growth,"locus YBR229C, strain ROT2, stronger effect = lower value",0.997
same,normalized growth,"locus YBR231C, strain swc5, stronger effect = lower value",1
same,normalized growth,"locus YBR279W, strain paf1, stronger effect = lower value",0.996
same,normalized growth,"locus YCL011C, strain gbp2, stronger effect = lower value",0.984
same,normalized growth,"locus YCL016C, strain dcc1, stronger effect = lower value",0.992
same,normalized growth,"locus YCL029C, strain bik1, stronger effect = lower value",0.987
same,normalized growth,"locus YCL061C, strain MRC1, stronger effect = lower value",0.994
same,normalized growth,"locus YCL069W, strain vba3, stronger effect = lower value",0.992
same,normalized growth,"locus YCR088W, strain abp1, stronger effect = lower value",0.987
same,normalized growth,"locus YDL005C, strain med2, stronger effect = lower value",0.984
same,normalized growth,"locus YDL035C, strain GPR1, stronger effect = lower value",0.956
same,normalized growth,"locus YDL040C, strain nat1, stronger effect = lower value",0.993
same,normalized growth,"locus YDL074C, strain BRE1, stronger effect = lower value",0.967
same,normalized growth,"locus YDL101C, strain DUN1, stronger effect = lower value",1
same,normalized growth,"locus YDL185W, strain tfp1, stronger effect = lower value",1.02
same,normalized growth,"locus YDL192W, strain arf1, stronger effect = lower value",0.978
same,normalized growth,"locus YDR001C, strain nth1, stronger effect = lower value",0.994
same,normalized growth,"locus YDR069C, strain doa4, stronger effect = lower value",1.02
same,normalized growth,"locus YDR101C, strain arx1, stronger effect = lower value",0.988
same,normalized growth,"locus YDR137W, strain rgp1, stronger effect = lower value",0.924
same,normalized growth,"locus YDR159W, strain sac3, stronger effect = lower value",0.921
same,normalized growth,"locus YDR162C, strain NBP2, stronger effect = lower value",0.987
same,normalized growth,"locus YDR195W, strain ref2",1
same,normalized growth,"locus YDR297W, strain sur2, stronger effect = lower value",0.998
same,normalized growth,"locus YDR318W, strain mcm21, stronger effect = lower value",0.988
same,normalized growth,"locus YDR334W, strain swr1, stronger effect = lower value",1.01
same,normalized growth,"locus YDR335W, strain msn5, stronger effect = lower value",1
same,normalized growth,"locus YDR388W, stronger effect = lower value",0.998
same,normalized growth,"locus YDR392W, strain spt3, stronger effect = lower value",0.628 (active)
same,normalized growth,"locus YDR502C, strain sam2, stronger effect = lower value",0.978
same,normalized growth,"locus YEL003W, strain gim4, stronger effect = lower value",0.996
same,normalized growth,"locus YEL037C, strain rad23, stronger effect = lower value",1.01
same,normalized growth,"locus YEL061C, strain CIN8 (second series), stronger effect = lower value",1
same,normalized growth,"locus YEL061C, strain CIN8, stronger effect = lower value",0.993
same,normalized growth,"locus YER015W, strain faa2, stronger effect = lower value",1
same,normalized growth,"locus YER016W, strain bim1, stronger effect = lower value",0.994
same,normalized growth,"locus YER110C, stronger effect = lower value",1.01
same,normalized growth,"locus YER111C, strain swi4, stronger effect = lower value",1.01
same,normalized growth,"locus YER155C, strain BEM2 (second series), stronger effect = lower value",0.963
same,normalized growth,"locus YER155C, strain BEM2, stronger effect = lower value",0.983
same,normalized growth,"locus YER167W, strain BCK2, stronger effect = lower value",0.982
same,normalized growth,"locus YFR010W, strain ubp6, stronger effect = lower value",1
same,normalized growth,"locus YGL078C, strain dbp3, stronger effect = lower value",1.01
same,normalized growth,"locus YGL086W, strain mad1, stronger effect = lower value",0.968
same,normalized growth,"locus YGL167C, strain pmr1, stronger effect = lower value",0.985
same,normalized growth,"locus YGL173C, strain kem1, stronger effect = lower value",0.995
same,normalized growth,"locus YGL227W, strain vid30, stronger effect = lower value",0.996
same,normalized growth,"locus YGL240W, strain doc1, stronger effect = lower value",1.01
same,normalized growth,"locus YGL248W, strain PDE1, stronger effect = lower value",0.99
same,normalized growth,"locus YGL253W, strain hxk2, stronger effect = lower value",0.982
same,normalized growth,"locus YGR078C, strain PAC10, stronger effect = lower value",0.983
same,normalized growth,"locus YGR135W, strain pre9, stronger effect = lower value",1.01
same,normalized growth,"locus YGR229C, strain SMI1, stronger effect = lower value",0.995
same,normalized growth,"locus YGR252W, strain gcn5, stronger effect = lower value",1.05
same,normalized growth,"locus YHR013C, strain ard1, stronger effect = lower value",0.934
same,normalized growth,"locus YHR027C, strain rpn1, stronger effect = lower value",0.988
same,normalized growth,"locus YHR079C, strain IRE1 (second series), stronger effect = lower value",0.997
same,normalized growth,"locus YHR094C, strain hxt1, stronger effect = lower value",1
same,normalized growth,"locus YHR129C, strain ARP1, stronger effect = lower value",0.982
same,normalized growth,"locus YHR142W, strain chs7, stronger effect = lower value",0.972
same,normalized growth,"locus YHR200W, strain rpn10, stronger effect = lower value",1.01
same,normalized growth,"locus YIL066C, strain RNR3, stronger effect = lower value",0.98
same,normalized growth,"locus YIL073C, strain SPO22, stronger effect = lower value",1.03
same,normalized growth,"locus YIL125W, strain kgd1, stronger effect = lower value",0.989
same,normalized growth,"locus YIR030C, strain dcg1, stronger effect = lower value",0.998
same,normalized growth,"locus YJL092W, strain hpr5, stronger effect = lower value",0.988
same,normalized growth,"locus YJL095W, strain BCK1 (second series), stronger effect = lower value",0.997
same,normalized growth,"locus YJL095W, strain BCK1, stronger effect = lower value",1.02
same,normalized growth,"locus YJL115W, strain asf1, stronger effect = lower value",1
same,normalized growth,"locus YJL129C, strain trk1, stronger effect = lower value",1.01
same,normalized growth,"locus YJL134W, strain LCB3, stronger effect = lower value",0.988
same,normalized growth,"locus YJL154C, strain vps35, stronger effect = lower value",1
same,normalized growth,"locus YJL164C, strain tpk1, stronger effect = lower value",0.988
same,normalized growth,"locus YJL166W, strain qcr8, stronger effect = lower value",0.991
same,normalized growth,"locus YJL168C, strain set2, stronger effect = lower value",0.995
